# Bioassay records: PubChem BioAssay, National Center for Advancing Translational Sciences (NCATS)
# This is a sample that favours compounds with a hit; in the whole collection about 9.3% have one here.
# VACV Venus inh: inhibitors of vaccinia virus (Venus reporter); Vaccinia virus Venus reporter expression, fluorescence; Potency, µM (top dose mostly 36.5 µM), for the others: at the top dose activity change, negative = inhibition, most hits filed as inhibitors; 330,000 tested, 0.46% active; AID 720580; calls by dose curve; tested in A549 cells; also: potency is read from the fitted curve at half-maximal effect; nearly all actives have a fitted effect of over 30% in size
# VACV mCherry inh: vaccinia inhibition (mCherry reporter); Vaccinia virus mCherry reporter infection, fluorescence; Potency, µM (top dose mostly 36.5 µM), without a hit: top-dose activity change, negative = inhibition, actives largely listed as inhibitors; 310,000 tested, 0.63% active; AID 720579; calls by dose curve; tested in A549 cells; also: potency is read from the fitted curve at half-maximal effect; nearly all actives have a fitted effect of over 35% in size
# HCV inh: blocks hepatitis C virus; Huh7.5.1 HCVcc-Cre infection, luciferase reporter, 44 h; Potency, µM (series often up to 41.8 µM), for inactives: top-dose activity change, negative = inhibition, usual class: inhibitors; 340,000 tested, 3.4% active; AID 651820; also: potency is read from the fitted curve at half-maximal effect
#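 Seed cells (1,000/well) for 4 h; treat with compound and infect with HCVcc-Cre, moi about 0.5. Incubate 44 h, then detect luciferase activity.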
# HCMV inh: blocks human cytomegalovirus replication. 410,000 tested, 4.5% active. activity change, negative = inhibition, % at 57.5 µM. HFF cells, HCMV-luciferase reporter, 72 h; stronger effect = lower value; in the data active = activity change below about -60%; inconclusive = no clear call, values can overlap the other calls; inactive = above about -39%
#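 Compounds were evaluated in HFFs infected with an HCMV luciferase reporter virus (MOI 1 PFU/cell). Luciferase in lysates collected 72 h post infection served as the replication measure.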
# FMDV inh: blocks foot and mouth disease virus; FMDV antiviral cell-based qHTS; Potency, µM (top dose mostly 57.9 µM), inactives show at the top dose activity change, negative = inhibition, usual class: inhibitors; 410,000 tested, 1.2% active; AID 1159524; calls by dose curve; tested in HEK293T cells; also: read-out not given here; potency is read from the fitted curve at half-maximal effect; nearly all actives have a fitted effect of over 45% in size
# Sm TGR inh: S. mansoni TGR enzyme inhibition; purified TGR, DTNB reduction, TNB absorbance 405 nm; Potency, µM (top dose mostly 114 µM), without a hit: top-dose activity change, negative = inhibition, usual class: inhibitors; 360,000 tested, 3% active; also: potency is read from the fitted curve at half-maximal effect; nearly all actives have a fitted effect of over 60% in size
#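 TGR 20 nM + NADPH 100 uM (dispensed conc.), cpd preinc 15 min RT; start with NADPH (500 uM addition) then DTNB (15 mM addition). Kinetic TNB absorbance, 405 nm filter. Four-parameter Hill fit across titration.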
# An asterisk follows results filed as active; i = inactive; ? = inconclusive; . = no result given; [ ] = remark or other dose. Unless noted, calls follow the shape of the dose curve; as a rule, active = well fitted curve in the direction sought with a large enough effect; inconclusive = small, poorly fitted or top-dose-only effect, or another doubt; inactive = no such curve, though single readings can be large; an effect the other way counts as inactive or inconclusive. % is scaled to controls: 0 for no effect and ±100 for the full control effect.
SMILES,VACV Venus inh,VACV mCherry inh,HCV inh,HCMV inh,FMDV inh,Sm TGR inh
COc1cccc(NC(=O)c2oc3ccccc3c2NC(=O)c2cc3ccccc3o2)c1,-20%,-2%,.,20,-8%,3%
Cc1ccc(C)c(NC(=O)CSc2nnc3[nH]c(=O)cc(-c4ccccc4)n23)c1,-7%,-23%,.,3,21%,-3%
O=C(NCc1ccccn1)C1CCN(S(=O)(=O)c2cc(Cl)ccc2Cl)CC1,-7%,-18%,?,-62*,-11%,-7%
COc1ccc(OC)c(N(CC(=O)NCC2CCCO2)S(=O)(=O)c2ccccc2)c1 (configuration not stated),-4%,-13%,18%,-63*,21%,-20%
CCNC(=S)Nc1cc2oc3ccccc3c2cc1OC,?,?,22µM*,0,2%,26%
Nc1nc(N2CCCCC2)nc2ccccc12,-9%,.,-6%,36,8%,-33%
CCN(CC)c1ccc(/C=N/NC(=O)c2c(Cl)cnn2C)c(O)c1,?,1.1µM*,3.5µM*,-101*,21%,-25%
Cc1[nH][nH]c(=O)c1C(c1ccc(-c2ccc(Cl)c(C(=O)O)c2)o1)c1c(C)[nH][nH]c1=O,-8%,i,1%,-7,7%,16µM*
O=C(NC1CCCC1)C(c1cccs1)N(Cc1ccco1)C(=O)c1csnn1 (configuration not stated),-7%,-7%,4%,1,1%,35µM*
Oc1c(Cl)cccc1C=Nc1cc(C(F)(F)F)ccc1N1CCCC1,-18%,.,-10%,40,1%,-12%
CCC1OC(=O)C(C)[C@@H](O[C@H]2C[C@@](C)(OC)C(O)C(C)O2)C(C)[C@@H](O[C@@H]2OC(C)CC(N(C)C)C2O)[C@@](C)(O)CC(C)CN(C)C(C)C(O)[C@]1(C)O (some centres not stated),-13%,-19%,.,.,20%,.
CC(=O)Nc1nonc1-c1nnc(SCC(=O)Nc2cc(C)cc(C)c2)n1-c1ccccc1,?,?,.,-4,-18%,-1%
S=C(Nc1cccc2ccccc12)Nc1cccc2ccccc12,-16%,?,-23%,91,-2%,.
COCCn1c(N2CCCC2)nc2c1c(=O)[nH]c(=O)n2C,31%,-15%,13%,-6,-21%,-18%
Cc1ccc(NS(=O)(=O)c2ccc(NC(=O)c3ccccc3C(=O)O)cc2)c(C)c1,12%,i,1%,8,1%,.
COc1ccccc1/C=C/C(=O)/C=C/c1ccccc1O,-24%,?,?,-98*,28%,20µM*
CC(/C=C/c1ccco1)=N/NC(=O)Cc1cccs1,-2%,-7%,-3%,-21,41%,25µM*
Cn1c(SCC(=O)N2CCN(c3ccccc3)CC2)nnc1-c1cc2ccccc2o1,.,.,?,-66*,3.5µM*,-1%
Cc1nn(CCC(=O)NCc2ccc(Cl)cc2)c(=O)c2nn(-c3ccccc3)c(C)c12,-17%,-18%,.,2,?,-2%
O=C(Nc1ccc2c(c1)N(C1CCCC1)C(=O)c1ccccc1S2)c1ccccc1,-5%,-8%,.,-64*,0%,7%
CCCCC(=NCCc1c(C)[nH]c2ccc(OC)cc12)C1=C(O)CC(c2ccccc2)CC1=O (configuration not stated),-24%,?,?,-27,?,-10%
COc1ccc(CNCCC(c2ccc3c(c2)OCO3)c2ccccc2OC)cc1 (configuration not stated),?,?,.,-106*,-31%,1%
O=C(COc1ccc(S(=O)(=O)N2CCOCC2)cc1Cl)NCc1ccco1,-10%,-19%,-5%,-13,-16%,-31%
CSc1nsc(SCC(=O)NCc2ccccc2)n1,-23%,-13%,15%,23,18%,-22%
Cc1cc(C)c2sc(N(CCCN(C)C)C(=O)c3ccc(S(=O)(=O)N4CCCc5ccccc54)cc3)nc2c1,.,.,?,-61*,?,5%
SMILES,VACV Venus inh,VACV mCherry inh,HCV inh,HCMV inh,FMDV inh,Sm TGR inh
CCCCN(C(=O)c1ccc2c(c1)S(=O)(=O)N=C1CCCCCN12)c1c(N)n(CCCC)c(=O)[nH]c1=O,6%,-17%,-10%,-10,-4%,-22%
COc1ccc(OC)c(N(CC(=O)NCc2ccccc2)S(=O)(=O)c2ccc(OC)c(OC)c2)c1,-10%,-5%,14%,-24,-1%,25µM*
CCO[C@@H]1OC(C(=O)Nc2ccccc2)=C[C@H](c2ccccc2)[C@H]1CCCO,-1%,25%,1%,-61*,-16%,-1%
Cc1c(C(=O)N2CCCCCC2(C)C(=O)NCC(C)C)oc2ccccc12 (configuration not stated),-9%,32%,.,?,0%,.
COc1cccc(-c2ccc3ncnc(NCc4cccnc4)c3c2)c1,.,.,.,-77*,?,-4%
CCOc1ccc(CCNC(=O)CS(=O)(=O)Cc2nc(-c3ccccc3F)oc2C)cc1,-20%,i,10µM*,-66*,-28%,?
COc1ccccc1/C=C/C=C1\Oc2c(ccc(O)c2CN2CCN(CCO)CC2)C1=O,37%,-6%,-3%,-93*,0%,?
Cc1cc(C(=O)O)ccc1-c1ccc(CO)o1,-14%,i,11%,26,4%,.
NNC(=O)Nc1cccc(C(F)(F)F)c1,0%,-15%,14%,16,-10%,20%
Cc1cc(C(=O)N2CCN(c3ncccn3)CC2)nn1C,0%,i,-2%,?,-9%,4%
COc1ccc(CN2CCN(C(c3ccc(F)cc3)c3ccc(F)cc3)CC2)c(OC)c1OC,-20%,-9%,1µM*,18,-24%,.
CCN(C(=O)CSc1ncnc2sc(C)c(C)c12)C1CCS(=O)(=O)C1 (configuration not stated),-14%,i,?,-28,?,0%
Cc1[nH]c(=O)[nH]c(=O)c1/C=N\NC(=O)CCc1ccc(OC(C)C)cc1,.,.,.,.,.,-1%
CCOCCOC(=O)c1[nH]c2c(c1C)C(=O)CC(c1ccc(OC)c(OC)c1)C2 (configuration not stated),-7%,-4%,?,?,22µM*,14%
Cc1ccc(C(C#N)c2ccc(Cl)nn2)cc1 (configuration not stated),-4%,2%,11%,-39,30%,-5%
O=c1[nH]c(O)c(/C=C2/C=CC(c3cc(Cl)ccc3Cl)=N2)c(=O)[nH]1,13%,i,32µM*,0,?,-11%
Cc1csc(NC(=O)/C=C/c2ccco2)n1,-12%,-28%,14%,47,47%,50µM*
